The campaign covered roughly 290,000 compounds. About 400 (0.14%) were called active. The entries come from a sample that favours actives as a whole. A number with no mark means an inactive call. No stated cut-off is given here; in the data, active means inhibition above about 12%; inactive means the rest.

The target of the assay is Replicase polyprotein 1ab (Severe acute respiratory syndrome coronavirus) (UniProt P0C6X7). In words: SARS-CoV 3CLpro protease inhibitors, primary screen, biochemical, quenched FRET (AID 1706). To be noted: recombinant SARS-CoV 3CLpro, quenched FRET peptide cleavage; at 6 µM; hits give high values.
Turning to `COc1ccc(NC(=O)c2ccccc2[N+](=O)[O-])cc1OC`, the inhibition – broadly, the drop in the measured response relative to a control, in per cent – is 3.06%.

Consider `COc1ccc(C(CCN(Cc2ccc(OC)c(OC)c2)C(=O)CCl)c2ccccc2)cc1` (stereo not drawn), for which the inhibition was 34.5% (active).

For `CCOC(=O)c1ccc(-n2c(CCC(=O)O)ccc2-c2ccccc2)cc1`, the inhibition was 3.33%.

Take `Cc1ccc2cccc(OCCCOc3ccccc3CO)c2n1`: the inhibition was -3.15%.

With `COc1ccc2cc(CCl)c(Cl)nc2c1`, the inhibition was -3.78%.

With `COc1ccc(/C=C(\C#N)c2c[nH]c3ccccc23)cc1`, the inhibition was 14.6% (active).

With `Fc1ccccc1/C=N/Nc1cc(N2CCCCC2)ncn1`, the inhibition was 0.22%.

As to `Cc1cccc(C(=O)Nc2nnc(Cc3c[nH]c4ccccc34)s2)c1`, the inhibition was 13.4% (active).

As to `Cc1ccc(C(CNC(=O)Nc2ccccc2)N2CCN(C)CC2)cc1` (stereo not drawn), the inhibition was -5.22%.

As to `COc1ccccc1N(C(=O)Cn1nnc2ccccc21)C(C(=O)NCc1ccco1)c1ccc(C)o1` (stereo not drawn), the inhibition was 20.2% (active).

In the case of `Cc1cccc(C(=O)Nc2nnc(S(=O)(=O)N3CCCCCC3)s2)c1`, the inhibition is 0.72%.

With `CC1(C)N=C(c2ccccn2)C(C)(C)N1O`, the inhibition is -1.96%.

Take `CN(CC(=O)N1CCN(c2ccccc2)CC1)S(=O)(=O)c1cccs1`: the inhibition is 2.74%.

Consider `CC(=O)c1ccc(S(=O)(=O)N2CCC(Oc3ccc(-n4cnnn4)cc3)CC2)cc1`, for which the inhibition is -1.99%.

Regarding `CCOC(=O)c1cccc(NC(=O)C2CCN(c3ncnc4c3nc3n4CCCCC3)CC2)c1`, the inhibition was 6.86%.

On to `O=C(COC(=O)CCCNC(=O)c1ccc(Cl)cc1)Nc1cc(Cl)ccc1Cl`, for which the inhibition was -4.18%.

As for `CN(Cc1ccccc1)C(=O)c1cccc(C(=O)N(C)Cc2ccccc2)c1`, the inhibition was -1.52%.

On to `O=C(NCCCN1CCCCC1)C1CCCN(c2ncnc3c2nc2n3CCCCC2)C1` (stereo not drawn), for which the inhibition was 1.81%.

In the case of `C[C@@]12C(=O)N(c3cccc(Br)c3)C(=O)N1[C@H](c1ccc(Cl)cc1)[C@@H]1C(=O)N(C3CCCCC3)C(=O)[C@@H]12`, the inhibition was 32.5% (active).

Regarding `O=Cc1cn(Cc2ccccc2)nc1-c1cccnc1`, the inhibition was 39.5% (active).

As for `O=C(NCc1cccc(C(F)(F)F)c1)c1cccc(S(=O)(=O)N2CCN(Cc3ccccc3)CC2)c1`, the inhibition was 1.65%.

Regarding `O=C1CCCCN1CCCC(=O)N1CCCC(Nc2ccc(F)cc2)C1` (stereo not drawn), the inhibition was -2.27%.

Take `C=C(C)COc1ccc(-c2n[nH]c(C)c2-c2ccccc2)c(O)c1`: the inhibition was 14.1% (active).

`CCNS(=O)(=O)c1ccc(NC(=O)Nc2cccc(C(F)(F)F)c2)cc1`: the inhibition was -1.22%.

Regarding `COc1cccc(C(=O)NC(=O)Nc2nc(C)cc(C(F)(F)F)n2)c1`, the inhibition was -0.93%.

Turning to `O=C(Nc1ccc(Cl)c(Cl)c1)c1ccccc1NC(=O)C1CC=CCC1C(=O)O` (stereo not drawn), the inhibition was 4.04%.

Turning to `Cc1ccc(S(=O)(=O)N2CC(C)N(S(C)(=O)=O)C2)cc1` (stereo not drawn), the inhibition is -3.38%.

For `O=C(NC1CCC(O)CC1)c1ccccc1OCc1ccc(F)cc1` (stereo not drawn), the inhibition is 0.54%.

Take `Cc1cccc2c1N(CC(=O)OC(C)C)C(=O)C2=O`: the inhibition was 4.13%.

On to `CN1CCN(CC(=O)Nc2cccc([N+](=O)[O-])c2)CC1`, for which the inhibition was 15.7% (active).

Consider `CC(=O)N1CCCc2cc(S(=O)(=O)N3CCCC(C(=O)N4CCN(c5cccc(Cl)c5)CC4)C3)ccc21` (stereo not drawn), for which the inhibition was -4.69%.

Consider `CCC(C)(C)NC(=O)C(c1ccc(O)cc1)N(C(=O)Cn1nnc2ccccc21)c1ccc(NC(C)=O)cc1` (stereo not drawn), for which the inhibition is 27.5% (active).

In the case of `CC(=O)c1cccc(NC(=S)N2CCCC2)c1`, the inhibition was 0.53%.

As for `COc1cccc(Cn2cc(/C=N/NC(=O)c3cc(O)cc(O)c3)c3ccccc32)c1`, the inhibition is 6.16%.

With `CCOc1ccc(OCCSc2nc3ccccc3n2CC(=O)O)cc1`, the inhibition was 1.7%.

As to `CCOc1ccc(OCc2cccc(C(=O)N(CC)CC)c2)cc1`, the inhibition was -3.35%.

`COc1ccc(NC(=O)CSc2nncc(=O)n2N)cc1OC`: the inhibition is -1.55%.

On to `N#Cc1ncc(C(F)(F)F)cc1Oc1cccnc1`, for which the inhibition was 4%.

With `Cc1ccnc(NS(=O)(=O)c2ccc(NC(=O)c3oc4ccccc4c3C)cc2)n1`, the inhibition was -4.86%.

Consider `CN(C)S(=O)(=O)c1cccc(C(=O)OCC(=O)N2CCCC2=O)c1`, for which the inhibition is 0.39%.

For `COc1ccccc1NC(=O)N1CCCC1C(=O)NCc1cccs1` (stereo not drawn), the inhibition was -2.73%.

Consider `CCC(=O)c1cn(CCOc2ccccc2OC)c2ccccc12`, for which the inhibition was 1.13%.

Turning to `COc1ccc(C(=O)NCCCN2CCOCC2)cc1Br`, the inhibition was 0.44%.

As for `O=C(c1c(F)cccc1Cl)N1CCN(S(=O)(=O)c2ccc3c(c2)OCCCO3)CC1`, the inhibition is -1.16%.

Take `COc1ccc(C)cc1N(CC(=O)NC(C)c1ccccc1)S(C)(=O)=O` (stereo not drawn): the inhibition was -1.09%.

Regarding `O=C(NCc1ccco1)C(c1ccncc1)N(C(=O)Cn1nnc2ccccc21)c1ccccc1` (stereo not drawn), the inhibition was 1.89%.

In the case of `COc1ccc(C(C(=O)NCC2CCCO2)N(C(=O)Cn2nnc3ccccc32)c2ccc(NC(C)=O)cc2)cc1OC` (stereo not drawn), the inhibition is 11.5%.

`COc1cccc(CNC(=O)CN(C)S(=O)(=O)c2ccc3c(c2)c(=O)n(C)c(=O)n3C)c1`: the inhibition was 0.08%.

As for `COc1cc(NS(=O)(=O)c2ccc(NC(=S)NC(=O)c3ccc(Br)cc3)cc2)ncn1`, the inhibition was -2.77%.

Take `CC(=O)Nc1ccc(NC(=O)C2CCCN2S(=O)(=O)c2cccc(C(F)(F)F)c2)cc1` (stereo not drawn): the inhibition is -4.86%.

As to `Cc1cccc[n+]1CC(=O)c1ccccc1`, the inhibition is 3.16%.

For the molecule `Cc1ccc(C(=O)NCCN2CCOCC2)cc1C`, the inhibition is 13.4% (active).

For `CCCCNC(=O)N(O)C1N(/N=C/c2ccccc2O)C(=S)SC1(C)C` (stereo not drawn), the inhibition was 4.34%.

With `COC(=O)c1ccc(COC(=O)c2cnc(Cl)c(Cl)c2)cc1`, the inhibition was 7.32%.

For `Cc1cccc(OCC(=O)Nc2ccc(C(=O)O)cc2NC(=O)COc2cccc(C)c2)c1`, the inhibition is 6.23%.

As to `CCOC(CNC(=O)C(=O)NCC(c1ccco1)N1CCN(c2ccc(OC)cc2)CC1)OCC` (stereo not drawn), the inhibition is -3.43%.

On to `Cc1cc(C)nc(NS(=O)(=O)c2ccc(N/C=C\C(=O)c3cccs3)cc2)n1`, for which the inhibition was 6.43%.

`O=C(/C=C/c1ccc(F)cc1)Nc1cccc(S(=O)(=O)Nc2cccc(C(F)(F)F)c2)c1`: the inhibition was 5.74%.

As for `CC(=O)N1CCSc2ccc(S(=O)(=O)N3CCC(C)CC3)cc21`, the inhibition is 0.66%.

For `CN(C)Cc1c(C(=O)N/N=C/c2ccccc2OCc2ccc(F)cc2)nnn1-c1nonc1N`, the inhibition was 0.8%.

On to `Cc1ccc(S(=O)(=O)N[C@@H](Cc2ccccc2)C(=O)N2CCC(C(=O)N[C@H](C(=O)O)C(C)O)CC2)cc1` (stereo partly drawn), for which the inhibition is -4.09%.

Regarding `CCCc1nnc(NC(=O)CCC(=O)NC2CC2)s1`, the inhibition is -2.59%.

As to `Oc1ccc2ccc3cccc[n+]3c2c1`, the inhibition is 3.63%.

Take `COc1ccc(N(Cc2ccc(N(C)C)cc2)C(=O)c2ccc(S(C)(=O)=O)cc2)cc1`: the inhibition was 0.16%.

Regarding `COc1cc(/C=C(\C#N)c2nc3ccccc3[nH]2)ccc1O`, the inhibition is -3.33%.

Consider `COc1ccc(C(=O)NCCSc2ccccc2C)cc1`, for which the inhibition was 6.37%.

With `Cc1ccc(CS(=O)Cc2ccc(C(=O)N3CCOCC3)o2)cc1` (stereo not drawn), the inhibition is -1.35%.

Consider `CC(C)C[C@@H](CO)N1CCN(Cc2ccc(O)cc2)CCC1=O`, for which the inhibition is -3.5%.

For `CC(=O)c1cnc(Nc2nc(C)c3cc(C)ccc3n2)nc1C`, the inhibition was 2.54%.

On to `COCC1CCN(C(=O)c2ccc3oc(Cc4ccccc4)nc3c2)C1` (stereo not drawn), for which the inhibition is 1.1%.

Turning to `COC(=O)C1=CN(c2ccc(F)c(F)c2)C=C(C(=O)OC)C1c1ccc([N+](=O)[O-])cc1`, the inhibition was 1.13%.

For `CC(C)Nc1ccc(-n2nc3ccccc3[n+]2[O-])cc1`, the inhibition was -2.9%.

As to `O=C(NCCCN1CCOCC1)C1CCCN(S(=O)(=O)N2CCCCC2)C1` (stereo not drawn), the inhibition is 0.26%.

For the molecule `CCOc1ccc(-c2n[nH]c(C)c2-c2ccccn2)c(O)c1`, the inhibition is 3.95%.

As for `CC(C)(C)c1ccccc1NC(=O)CN1C(=O)NC2(CCCC2)C1=O`, the inhibition was 0.18%.

For `Cc1ccc(C)c(NC(=O)c2cc(-c3cc(C)cc(C)c3O)n[nH]2)c1`, the inhibition was 5.71%.

Regarding `Cc1cc(-c2ccc(S(=O)(=O)N3CCN(c4cccc(C(F)(F)F)c4)CC3)s2)on1`, the inhibition was 10.1%.

In the case of `CC(C)NC(=O)COCc1cc(-c2ccc3c(c2)OCO3)on1`, the inhibition was 3.95%.

On to `COc1ccc(/C=C2\SC(=O)N(CCC(=O)NCCCn3ccnc3)C2=O)cc1`, for which the inhibition is -3.79%.

As for `CC12CCC(C(=O)N(NC(=O)c3ccccc3O)C1=O)C2(C)C` (stereo not drawn), the inhibition was 5.94%.

Turning to `COc1ccccc1CNC(=O)C1CCN(S(=O)(=O)c2ccc3c(c2)OCCO3)CC1`, the inhibition is 0.14%.

Consider `Cn1c(=O)c(=O)n(C)c2cc(S(=O)(=O)CCC(=O)N3CCCCC3)ccc21`, for which the inhibition is -7.51%.

Consider `COc1ccc(NC(=O)C2C3C=CC(C3)C2C(=O)NCc2ccccn2)c(OC)c1` (stereo not drawn), for which the inhibition is 0.98%.

In the case of `Cc1noc(NS(=O)(=O)c2ccc(NC(=O)c3oc4ccc(F)cc4c3C)cc2)c1C`, the inhibition was 9.19%.

As for `CS(=O)(=O)N(Cc1ccccc1Cl)c1ccc(C(=O)NCc2cccnc2)cc1`, the inhibition was 1.33%.

In the case of `CN1CN(C)c2ccc([N+](=O)[O-])c3cccc1c23`, the inhibition was 2.09%.

Take `COCCNC(=O)C(c1ccc(C)o1)N(Cc1ccccc1)C(=O)Cn1nnc2ccccc21` (stereo not drawn): the inhibition was 0.75%.

Consider `Cc1nn2c(=O)cc(COC(=O)c3ccc(NC(=O)C(C)(C)C)cc3)nc2s1`, for which the inhibition is -0.62%.

These data come from PubChem BioAssay AID1706 (The Scripps Research Institute Molecular Screening Center, 2009).
